Results on 1 sequence are retold here after paper PMC7862700, “An all-to-all approach to the identification of sequence-specific readers for epigenetic DNA modifications on cytosine”.

Common to all, as to experiment: DAPPL (digital affinity profiling via proximity ligation, sequencing); 10 mM Tris-HCl pH 7.5, 50 mM NaCl, 1 mM DTT, 4% glycerol, room temperature, 30 min; GST-TFs on glutathione beads, 16-mer random dsDNA library, 0.1% formaldehyde crosslink after washing; high values mean tight binding
In one experiment the target is T1, FEV (Homo sapiens, UniProt Q99581 1-238).
T1 sequence: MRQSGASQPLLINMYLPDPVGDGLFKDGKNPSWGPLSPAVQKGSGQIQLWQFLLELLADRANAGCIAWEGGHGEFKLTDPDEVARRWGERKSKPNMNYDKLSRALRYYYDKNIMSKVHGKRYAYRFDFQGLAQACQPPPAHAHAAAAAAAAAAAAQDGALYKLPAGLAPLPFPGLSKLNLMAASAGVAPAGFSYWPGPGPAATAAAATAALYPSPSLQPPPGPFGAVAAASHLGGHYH
The note with it: protein: recombinant; tags: N-terminal GST; dsDNA, one strand shown. In outline: (§1)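 After expression in yeast as GST fusions, human transcription factors were bound to glutathione beads, DNA-barcoded and mixed with a tag-only sample. The pools were incubated with 200 nmole of a 16-mer random double-stranded DNA library in Tris/NaCl/DTT/glycerol buffer (30 min, room temperature), washed and crosslinked with 0.1% formaldehyde. Proximity ligation with BsaI/T4 ligase ran for 1 h at 37 °C, before PCR amplification and sequencing on an Illumina NextSeq500. Binding signal is a hexamer's read frequency for a factor divided by its frequency for the tag-only sample.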

A further experiment concerns the target ETV5 (Homo sapiens, UniProt P41161 1-510). As to conditions: protein: recombinant; tags: N-terminal GST; dsDNA, one strand shown. In outline:
as §1

The target of the next experiment is HSF1 (Homo sapiens, UniProt Q00613 1-529). As to conditions: protein: recombinant; tags: N-terminal GST; chain copies: 3; dsDNA, one strand shown. In outline: as §1
For a further experiment, the target named is T2, SPIC (Homo sapiens, UniProt Q8N5J4 1-248).
T2 sequence: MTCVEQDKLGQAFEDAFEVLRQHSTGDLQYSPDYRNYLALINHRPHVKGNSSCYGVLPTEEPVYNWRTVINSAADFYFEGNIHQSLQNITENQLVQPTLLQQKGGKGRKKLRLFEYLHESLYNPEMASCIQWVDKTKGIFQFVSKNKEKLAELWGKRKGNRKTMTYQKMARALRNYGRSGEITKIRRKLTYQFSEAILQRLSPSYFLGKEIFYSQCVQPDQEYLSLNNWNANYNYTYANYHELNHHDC
The note with it: protein: recombinant; tags: N-terminal GST; dsDNA, one strand shown. In outline: as §1

For another experiment, the target named is ELF4 (Homo sapiens, UniProt Q99607 1-663). As to conditions: protein: recombinant; tags: N-terminal GST; dsDNA, one strand shown. In outline: as §1
The target of a further experiment is T3, ELK4 (Homo sapiens, UniProt P28324-2 1-405).
T3 sequence: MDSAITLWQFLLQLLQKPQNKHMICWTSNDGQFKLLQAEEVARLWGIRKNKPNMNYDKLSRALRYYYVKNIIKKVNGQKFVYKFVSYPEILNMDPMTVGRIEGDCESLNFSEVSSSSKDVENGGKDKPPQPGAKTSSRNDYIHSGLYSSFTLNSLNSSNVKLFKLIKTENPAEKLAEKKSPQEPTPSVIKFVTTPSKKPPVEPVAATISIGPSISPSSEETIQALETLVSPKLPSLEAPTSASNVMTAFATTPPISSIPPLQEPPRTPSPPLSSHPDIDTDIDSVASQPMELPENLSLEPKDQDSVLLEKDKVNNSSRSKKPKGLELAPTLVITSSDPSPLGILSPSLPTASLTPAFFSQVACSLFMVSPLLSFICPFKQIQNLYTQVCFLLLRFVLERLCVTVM
The note with it: protein: recombinant; tags: N-terminal GST; dsDNA, one strand shown. In outline:
as §1

A further experiment addresses T4, ETV2 (Homo sapiens, UniProt O00321 1-342).
T4 sequence: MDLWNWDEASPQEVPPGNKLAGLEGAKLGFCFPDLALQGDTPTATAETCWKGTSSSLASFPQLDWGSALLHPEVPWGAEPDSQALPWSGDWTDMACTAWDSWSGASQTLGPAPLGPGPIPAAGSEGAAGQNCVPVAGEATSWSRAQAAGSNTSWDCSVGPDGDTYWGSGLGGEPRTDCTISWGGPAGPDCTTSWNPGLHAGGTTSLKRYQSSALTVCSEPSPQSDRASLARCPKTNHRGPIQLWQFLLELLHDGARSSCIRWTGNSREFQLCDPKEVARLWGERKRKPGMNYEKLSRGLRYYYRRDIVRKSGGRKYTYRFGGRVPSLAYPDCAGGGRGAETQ
The note with it: protein: recombinant; tags: N-terminal GST; dsDNA, one strand shown. In outline:
as §1

Another experiment has as its target T5, ELF3 (Homo sapiens, UniProt P78545 1-371).
T5 sequence: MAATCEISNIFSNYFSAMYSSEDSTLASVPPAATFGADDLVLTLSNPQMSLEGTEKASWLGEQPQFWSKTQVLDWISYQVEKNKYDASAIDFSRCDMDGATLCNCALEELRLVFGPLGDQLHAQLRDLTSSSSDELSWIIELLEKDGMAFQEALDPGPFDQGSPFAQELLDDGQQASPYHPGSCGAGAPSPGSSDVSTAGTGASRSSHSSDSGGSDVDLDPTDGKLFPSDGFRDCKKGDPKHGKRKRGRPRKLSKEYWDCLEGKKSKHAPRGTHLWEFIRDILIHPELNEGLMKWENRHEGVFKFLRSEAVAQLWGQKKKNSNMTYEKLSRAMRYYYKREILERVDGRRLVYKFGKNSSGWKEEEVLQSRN
As to conditions: protein: recombinant; tags: N-terminal GST; dsDNA, one strand shown. In outline:
as §1

Another experiment addresses CRX (Homo sapiens, UniProt O43186 1-299). The note with it: protein: recombinant; tags: N-terminal GST; dsDNA, one strand shown. In outline:
as §1

The next experiment has as its target ETV1 (Homo sapiens, UniProt P50549 1-477). The note with it: protein: recombinant; tags: N-terminal GST; dsDNA, one strand shown. In outline:
as §1

A further experiment concerns the target T6, ERF (Homo sapiens, UniProt P50548 1-548).
T6 sequence: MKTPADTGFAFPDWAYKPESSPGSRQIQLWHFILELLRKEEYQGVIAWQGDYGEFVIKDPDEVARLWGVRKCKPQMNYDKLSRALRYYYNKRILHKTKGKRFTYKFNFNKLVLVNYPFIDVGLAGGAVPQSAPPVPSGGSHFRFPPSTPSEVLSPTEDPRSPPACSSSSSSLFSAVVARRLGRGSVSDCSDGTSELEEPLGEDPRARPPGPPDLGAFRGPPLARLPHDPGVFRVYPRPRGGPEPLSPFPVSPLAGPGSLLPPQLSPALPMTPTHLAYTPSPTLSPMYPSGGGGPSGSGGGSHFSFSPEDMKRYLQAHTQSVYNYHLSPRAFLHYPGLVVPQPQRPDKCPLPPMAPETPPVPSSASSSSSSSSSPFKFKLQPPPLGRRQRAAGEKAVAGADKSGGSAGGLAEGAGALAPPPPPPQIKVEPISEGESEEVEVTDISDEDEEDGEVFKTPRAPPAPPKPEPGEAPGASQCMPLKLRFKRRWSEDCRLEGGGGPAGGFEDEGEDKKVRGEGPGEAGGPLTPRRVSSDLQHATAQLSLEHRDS
As to conditions: protein: recombinant; tags: N-terminal GST; dsDNA, one strand shown. In outline: as §1

The target in another experiment is T7, ETV3L (Homo sapiens, UniProt Q6ZN32 1-361).
T7 sequence: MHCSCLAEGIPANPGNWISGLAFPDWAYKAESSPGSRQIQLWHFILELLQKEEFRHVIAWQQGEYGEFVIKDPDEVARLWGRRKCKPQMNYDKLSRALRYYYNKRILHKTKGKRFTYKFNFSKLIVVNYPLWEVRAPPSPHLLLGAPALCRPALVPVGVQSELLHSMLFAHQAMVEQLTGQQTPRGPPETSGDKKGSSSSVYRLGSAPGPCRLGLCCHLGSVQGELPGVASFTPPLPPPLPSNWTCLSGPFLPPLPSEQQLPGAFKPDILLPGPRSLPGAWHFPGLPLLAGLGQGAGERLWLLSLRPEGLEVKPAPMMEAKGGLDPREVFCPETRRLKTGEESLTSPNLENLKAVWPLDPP
The note with it: protein: recombinant; tags: N-terminal GST; dsDNA, one strand shown. In outline: as §1

The target of a further experiment is T8, ETS2 (Homo sapiens, UniProt P15036 1-469).
T8 sequence: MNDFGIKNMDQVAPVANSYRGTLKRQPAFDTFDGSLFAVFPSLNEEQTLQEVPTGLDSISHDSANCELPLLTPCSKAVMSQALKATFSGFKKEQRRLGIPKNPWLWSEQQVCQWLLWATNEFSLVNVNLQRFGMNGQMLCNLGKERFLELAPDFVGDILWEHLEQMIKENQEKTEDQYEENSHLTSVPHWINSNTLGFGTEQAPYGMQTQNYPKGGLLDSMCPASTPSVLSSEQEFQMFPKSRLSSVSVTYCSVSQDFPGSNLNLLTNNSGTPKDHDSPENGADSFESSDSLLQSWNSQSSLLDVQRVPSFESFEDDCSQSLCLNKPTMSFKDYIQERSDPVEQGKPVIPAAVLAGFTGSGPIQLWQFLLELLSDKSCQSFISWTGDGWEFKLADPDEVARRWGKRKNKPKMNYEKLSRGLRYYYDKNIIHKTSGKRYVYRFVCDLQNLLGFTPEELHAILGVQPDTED
The note with it: protein: recombinant; tags: N-terminal GST; dsDNA, one strand shown. In outline: as §1

The target of another experiment is T9, SPDEF (Homo sapiens, UniProt O95238 1-335).
T9 sequence: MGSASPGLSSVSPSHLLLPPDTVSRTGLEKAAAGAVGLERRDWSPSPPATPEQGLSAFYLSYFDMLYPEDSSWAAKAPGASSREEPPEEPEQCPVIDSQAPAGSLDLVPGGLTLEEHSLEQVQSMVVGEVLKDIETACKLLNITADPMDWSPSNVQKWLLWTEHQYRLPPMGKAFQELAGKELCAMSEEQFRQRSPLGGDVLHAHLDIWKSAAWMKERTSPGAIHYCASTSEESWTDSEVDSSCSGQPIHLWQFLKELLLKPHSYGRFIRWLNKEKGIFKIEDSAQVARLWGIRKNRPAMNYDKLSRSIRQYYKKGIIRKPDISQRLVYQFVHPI
The note with it: protein: recombinant; tags: N-terminal GST; dsDNA, one strand shown. In outline:
as §1

The target in the next experiment is T10, ETV7 (Homo sapiens, UniProt Q9Y603 1-341).
T10 sequence: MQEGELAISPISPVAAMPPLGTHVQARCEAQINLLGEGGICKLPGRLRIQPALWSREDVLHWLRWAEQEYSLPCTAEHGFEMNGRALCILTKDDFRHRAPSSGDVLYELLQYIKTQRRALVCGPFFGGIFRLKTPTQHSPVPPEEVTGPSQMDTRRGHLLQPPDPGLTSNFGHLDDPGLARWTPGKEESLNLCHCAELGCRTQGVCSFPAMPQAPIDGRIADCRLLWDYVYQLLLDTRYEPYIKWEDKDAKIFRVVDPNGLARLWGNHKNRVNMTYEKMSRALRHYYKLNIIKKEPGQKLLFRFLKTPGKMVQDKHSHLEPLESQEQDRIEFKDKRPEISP
The note with it: protein: recombinant; tags: N-terminal GST; dsDNA, one strand shown. In outline:
as §1

In a further experiment the target is T11, ELF5 (Homo sapiens, UniProt Q9UKW6-2 1-255).
T11 sequence: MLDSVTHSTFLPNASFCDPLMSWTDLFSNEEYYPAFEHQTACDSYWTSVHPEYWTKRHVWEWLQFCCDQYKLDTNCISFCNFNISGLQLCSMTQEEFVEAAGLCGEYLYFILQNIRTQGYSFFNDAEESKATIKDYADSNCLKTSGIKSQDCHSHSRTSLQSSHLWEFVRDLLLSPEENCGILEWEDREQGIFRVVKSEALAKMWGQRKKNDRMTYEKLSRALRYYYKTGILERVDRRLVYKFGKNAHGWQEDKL
As to conditions: protein: recombinant; tags: N-terminal GST; dsDNA, one strand shown. In outline: as §1

A further experiment addresses T12, ETV3 (Homo sapiens, UniProt P41162-2 1-143).
T12 sequence: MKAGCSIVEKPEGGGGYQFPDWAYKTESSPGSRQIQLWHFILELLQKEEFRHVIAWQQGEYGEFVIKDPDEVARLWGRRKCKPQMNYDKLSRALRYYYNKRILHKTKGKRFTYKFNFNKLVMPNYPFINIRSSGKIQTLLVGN
The note with it: protein: recombinant; tags: N-terminal GST; dsDNA, one strand shown. In outline:
as §1

In a further experiment the target is ETV6 (Homo sapiens, UniProt P41212 1-452). As to conditions: protein: recombinant; tags: N-terminal GST; dsDNA, one strand shown. In outline: as §1
Chain of ETV6 (P41212 whole entry): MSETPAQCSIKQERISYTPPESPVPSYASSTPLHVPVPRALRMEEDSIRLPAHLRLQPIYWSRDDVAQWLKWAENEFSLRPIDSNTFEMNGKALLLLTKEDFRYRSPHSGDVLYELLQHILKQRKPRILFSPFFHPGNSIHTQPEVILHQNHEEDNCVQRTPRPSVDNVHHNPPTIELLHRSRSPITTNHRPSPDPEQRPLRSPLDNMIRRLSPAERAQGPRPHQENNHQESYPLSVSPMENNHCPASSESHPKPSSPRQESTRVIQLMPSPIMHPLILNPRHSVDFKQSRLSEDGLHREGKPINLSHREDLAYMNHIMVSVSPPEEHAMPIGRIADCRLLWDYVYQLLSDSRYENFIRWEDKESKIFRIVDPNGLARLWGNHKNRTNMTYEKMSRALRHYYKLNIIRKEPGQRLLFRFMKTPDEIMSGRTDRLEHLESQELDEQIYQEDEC

Chain of CRX (O43186 whole entry): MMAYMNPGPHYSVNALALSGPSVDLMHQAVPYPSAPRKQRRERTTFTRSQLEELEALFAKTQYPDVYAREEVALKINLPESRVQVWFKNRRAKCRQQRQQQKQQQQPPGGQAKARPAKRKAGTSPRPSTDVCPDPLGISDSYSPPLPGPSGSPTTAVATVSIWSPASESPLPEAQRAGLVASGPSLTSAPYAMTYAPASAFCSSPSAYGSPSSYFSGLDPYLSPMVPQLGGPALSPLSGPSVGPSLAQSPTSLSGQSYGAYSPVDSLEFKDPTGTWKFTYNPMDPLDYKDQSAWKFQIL
Chain of HSF1 (Q00613 whole entry): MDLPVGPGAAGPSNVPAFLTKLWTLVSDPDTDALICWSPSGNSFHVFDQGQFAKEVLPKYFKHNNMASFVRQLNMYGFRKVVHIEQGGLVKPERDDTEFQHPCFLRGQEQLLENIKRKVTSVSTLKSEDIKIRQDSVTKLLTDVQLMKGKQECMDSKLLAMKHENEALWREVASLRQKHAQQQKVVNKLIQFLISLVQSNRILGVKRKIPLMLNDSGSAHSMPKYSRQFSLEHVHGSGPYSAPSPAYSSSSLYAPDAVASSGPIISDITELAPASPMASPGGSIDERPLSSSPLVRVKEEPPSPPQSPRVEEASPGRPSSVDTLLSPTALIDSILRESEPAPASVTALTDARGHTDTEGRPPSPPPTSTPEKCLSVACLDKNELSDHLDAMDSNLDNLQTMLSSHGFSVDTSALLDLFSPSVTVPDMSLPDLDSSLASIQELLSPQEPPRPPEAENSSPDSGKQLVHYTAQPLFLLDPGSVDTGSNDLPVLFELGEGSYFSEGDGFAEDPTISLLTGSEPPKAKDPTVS
Chain of ETV1 (P50549 whole entry): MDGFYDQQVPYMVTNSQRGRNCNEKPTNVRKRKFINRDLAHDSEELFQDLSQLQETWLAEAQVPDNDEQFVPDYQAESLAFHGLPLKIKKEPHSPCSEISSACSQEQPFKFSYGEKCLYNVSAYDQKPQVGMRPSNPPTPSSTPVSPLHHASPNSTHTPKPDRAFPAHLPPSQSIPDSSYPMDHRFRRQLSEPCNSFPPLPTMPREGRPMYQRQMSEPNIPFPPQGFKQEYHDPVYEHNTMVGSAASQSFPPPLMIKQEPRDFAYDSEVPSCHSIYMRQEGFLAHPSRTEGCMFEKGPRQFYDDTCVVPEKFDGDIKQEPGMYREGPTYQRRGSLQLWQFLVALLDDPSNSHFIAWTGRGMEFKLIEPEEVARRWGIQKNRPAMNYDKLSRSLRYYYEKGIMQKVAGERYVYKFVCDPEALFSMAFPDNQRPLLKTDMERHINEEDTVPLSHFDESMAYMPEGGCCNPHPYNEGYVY
Chain of ELF4 (Q99607 whole entry): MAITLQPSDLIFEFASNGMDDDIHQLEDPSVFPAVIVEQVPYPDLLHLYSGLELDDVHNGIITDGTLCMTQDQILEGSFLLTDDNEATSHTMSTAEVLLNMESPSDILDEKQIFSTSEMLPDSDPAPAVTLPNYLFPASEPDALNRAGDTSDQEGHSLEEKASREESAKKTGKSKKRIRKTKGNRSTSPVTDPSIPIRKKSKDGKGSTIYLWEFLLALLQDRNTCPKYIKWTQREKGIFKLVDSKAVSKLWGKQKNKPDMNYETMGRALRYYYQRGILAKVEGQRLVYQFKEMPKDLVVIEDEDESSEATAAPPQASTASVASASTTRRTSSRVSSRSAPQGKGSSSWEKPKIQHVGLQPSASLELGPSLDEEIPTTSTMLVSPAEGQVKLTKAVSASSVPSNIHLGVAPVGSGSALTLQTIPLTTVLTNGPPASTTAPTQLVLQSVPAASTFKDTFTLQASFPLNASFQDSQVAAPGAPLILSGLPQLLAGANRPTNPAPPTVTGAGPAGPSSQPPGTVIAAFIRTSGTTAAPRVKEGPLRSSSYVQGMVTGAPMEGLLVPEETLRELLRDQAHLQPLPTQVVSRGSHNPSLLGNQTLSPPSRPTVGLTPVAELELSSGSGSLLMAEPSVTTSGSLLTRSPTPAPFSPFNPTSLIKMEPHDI
Chain of ETV5 (P41161 whole entry): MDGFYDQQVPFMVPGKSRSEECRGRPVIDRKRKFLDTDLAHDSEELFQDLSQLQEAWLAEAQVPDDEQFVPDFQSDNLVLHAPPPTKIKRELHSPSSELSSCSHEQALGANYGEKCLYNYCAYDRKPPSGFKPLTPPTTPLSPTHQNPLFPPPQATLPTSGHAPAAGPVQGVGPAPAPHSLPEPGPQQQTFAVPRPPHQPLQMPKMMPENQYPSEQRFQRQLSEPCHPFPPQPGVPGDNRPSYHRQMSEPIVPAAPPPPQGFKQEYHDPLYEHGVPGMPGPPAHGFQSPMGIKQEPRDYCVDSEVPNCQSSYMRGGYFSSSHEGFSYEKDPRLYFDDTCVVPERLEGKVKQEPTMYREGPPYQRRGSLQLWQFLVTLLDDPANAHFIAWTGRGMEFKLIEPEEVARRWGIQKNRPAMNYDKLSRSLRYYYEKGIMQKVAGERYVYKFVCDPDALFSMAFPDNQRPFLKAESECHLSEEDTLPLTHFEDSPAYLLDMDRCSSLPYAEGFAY

Take CGTTTC: the binding signal was 1.98 fold enrichment (6-mer frequency, TF over GST control) in the experiment with FEV; 1.72 fold enrichment (6-mer frequency, TF over GST control) with ETV5; 1.24 fold enrichment (6-mer frequency, TF over GST control) with HSF1; 1.77 fold enrichment (6-mer frequency, TF over GST control) in the experiment with SPIC; 1.8 fold enrichment (6-mer frequency, TF over GST control) with ELF4; 1.65 fold enrichment (6-mer frequency, TF over GST control) with ELK4. In addition, the binding signal with ETV2 is 1.41 fold enrichment (6-mer frequency, TF over GST control); with ELF3, 1.72 fold enrichment (6-mer frequency, TF over GST control); with CRX, 1.06 fold enrichment (6-mer frequency, TF over GST control); with ETV1 it was 1.61 fold enrichment (6-mer frequency, TF over GST control); with ERF, 1.74 fold enrichment (6-mer frequency, TF over GST control); with ETV3L, 1.64 fold enrichment (6-mer frequency, TF over GST control). Moreover, the binding signal in the experiment with ETS2 is 1.74 fold enrichment (6-mer frequency, TF over GST control); with SPDEF it was 1.75 fold enrichment (6-mer frequency, TF over GST control); with ETV7, 1.98 fold enrichment (6-mer frequency, TF over GST control); with ELF5 it was 2.04 fold enrichment (6-mer frequency, TF over GST control); in the experiment with ETV3 it was 1.83 fold enrichment (6-mer frequency, TF over GST control); with ETV6, 1.95 fold enrichment (6-mer frequency, TF over GST control).
